# Assay outcomes: PubChem, National Center for Advancing Translational Sciences (NCATS)
# TexasRed fluor = Texas Red fluorescence interference in TRb-SRC2 counter-screen; TRb/SRC2 Texas Red total fluorescence interference; Potency, µM (titrated, usually from 106 µM), inactives show top-dose fluorescence change, negative = quenching; 0.29% of 280,000 active; AID 1479; active means well fitted curve in either direction with a large enough effect; inconclusive means small, poorly fitted or top-dose-only effect
#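 Flags fluorescent or light-absorbing compounds by total fluorescence, S + 2P, at 555 nm excitation and 632 nm emission. Mixture: 20 nM Texas Red SRC2 peptide, 0.6 uM human TRb LBD, 1 uM T3, 5% DMSO; compound exposure 5 h at ambient temperature.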
# Tau fibril FP = blocks human tau fibril formation measured by polarization | P10636 | K18 P301L tau heparin fibrillization, Alexa594 FP, 6 h | AID 1468 | Potency, µM (top dose mostly 57.7 µM), for the others: top-dose activity, negative = inhibition, most hits filed as inhibitors | 0.39% of 280,000 active; further: nearly all actives have a fitted effect of over 55% in size
# Target sequence (P10636 561-689 P618L limits assumed): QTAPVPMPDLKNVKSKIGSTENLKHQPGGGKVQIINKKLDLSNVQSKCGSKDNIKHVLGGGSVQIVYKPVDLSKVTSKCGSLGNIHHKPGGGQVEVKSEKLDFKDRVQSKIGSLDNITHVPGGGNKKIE
#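 Read-out: fluorescence polarization of Alexa 594-labeled tau (0.24 uM), 555 nm excitation, 632 nm emission. Mixtures held 15 uM unlabeled K18 P301L, compound and 20 uM heparin, pH 7 acetate buffer, incubated 6 hr at 37 C.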
# Tau fluor counter = counter-screen for tau fibril formation inhibitors; AID 1463; tau K18 P301L Alexa594 fluorescence, heparin fibrillization; 0.93% of 280,000 active; Potency, µM (doses to about 57.7 µM), without a hit: top-dose activity change, negative = decrease; further: nearly all actives have a fitted effect of over 55% in size
#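 Human K18 P301L tau (15 uM unlabeled plus 0.24 uM Alexa 594-labeled, final) in 100 mM sodium acetate pH 7 was mixed with compound and 20 uM heparin and incubated 6 hr at 37 C.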
# TRb SRC2 PPI = disrupts binding of human TR beta to SRC2; P10828; TRbeta-SRC2 peptide binding, fluorescence polarization; receptor liganded with 1 µM T3; 0.065% of 280,000 active; Potency, µM (titrated, usually from 106 µM), for inactives: at the top dose activity change, negative = inhibition, usual class: inhibitors;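 further: plate controls were bound peptide for no effect and peptide without receptor for full effect; nearly all actives have a fitted effect of over 50% in size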
#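 Read-out is fluorescence polarization (555 nm excitation, 632 nm emission) of a Texas Red SRC2 coactivator peptide; loss of signal reflects blocked binding to human TRb ligand-binding domain in the presence of 1 uM T3.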
# Tau fibril ThT = tau fibrillization inhibition (ThT binding); P10636; recombinant tau K18 P301L, heparin-induced fibrillization, ThT fluorescence; Potency, µM (highest dose often 57.4 µM), for inactives: top-dose activity, negative = inhibition, hits mostly inhibitors; 2.1% of 270,000 active; AID 1460; further: nearly all actives have a fitted effect of over 55% in size
#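 Fibril formation assay: tau K18 P301L at 15 uM with trace Alexa 594 label, heparin inducer 20 uM, pH 7 sodium acetate buffer, 37 C for 6 hr; endpoint ThT signal.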
# The depositor's hits bear a star; ? = inconclusive; · = not tested or not shown; [ ] = another dose, or the depositor's remark. Shown are actives, neighbours in structure and some others; about 3% of the full set was active somewhere. Unless noted, the call rests on the fitted dose curve; in most records, active means well fitted curve in the direction sought with a large enough effect; inconclusive means small, poorly fitted or top-dose-only effect, or another doubt; inactive means no such curve, though single readings can be large; an effect the other way counts as inactive or inconclusive. Unless noted, on the % scale 0 is the no-effect control and ±100 the full control effect; potency means the concentration at half of the fitted maximal effect.
SMILES,TexasRed fluor,Tau fibril FP,Tau fluor counter,TRb SRC2 PPI,Tau fibril ThT
Cc1cc2oc3c(c(=O)c2cc1C)C(c1ccc(C(C)C)cc1)N(c1nc(C)c(C)s1)C3=O (stereo unspecified),5.3%,4.0%,-7.2%,7.4%,-1.2%
Cc1nn(-c2ccccc2)c(C)c1/C=N\N1CCN(c2ccc(Cl)cc2)CC1,-4.7%,-7.6%,?,6.1%,8.91µM*
COC(=O)c1c(-c2cccs2)csc1NC(=O)c1cc(OC)c(OC)c(OC)c1,-15.2%,?,-20.2%,2.4%,11.2µM*
O=C(Nc1ccccc1F)c1oc2ccccc2c1NC(=O)C12CC3CC(CC(C3)C1)C2,0.4%,-10.2%,-2.8%,-1.2%,4.2%
CCOc1ccc(-c2nonc2NC(=O)COc2ccc(C)c(C)c2)cc1OCC,2.2%,-6.8%,5.2%,-1.8%,14.8%
COc1ccc(OCC(=O)OCc2cc(=O)n3cc(C)sc3n2)cc1,?,-6.8%,-6.5%,-5.1%,-8.3%
COc1ccccc1NC(=O)N1CCOc2ccccc21,-5.5%,4.0%,12.6µM*[quencher],-1.8%,?
O=C(CSCc1nc2ccccc2[nH]1)Nc1ccc2ccccc2c1,-3.0%,?,?,-10.5%,22.4µM*
O=C(O)c1ccccc1-c1c2cc(Br)c(=O)c(Br)c-2oc2c(Br)c(O)c(Br)cc12,28.2µM*[fluorescent],·,·,?,·
C=CCn1c(N)c(C(=O)Nc2cccc(C)c2)c2nc3ccccc3nc21,-0.3%,?,11.2µM*[quencher],-5.4%,?
CCOC(=O)CSc1nc(N)c(C(=O)Nc2ccc(N(C)C)cc2)s1,-1.6%,7.4%,?,-9.1%,15.8µM*
CC(NNC(=O)c1ccccc1)c1ccccc1 (stereo unspecified),0.8%,·,·,0.9%,·
NC(=O)c1cc(-c2ccccc2)sc1NC(=O)CN1CCCCC1,-2.2%,?,17.8µM*[quencher],-4.8%,-12.7%
Cc1c(C(=O)OCCOc2ccccc2)[nH]c2c1C(=O)CC(c1ccc(C(C)(C)C)cc1)C2 (stereo unspecified),-2.3%,-12.4%,-3.7%,2.4%,-3.1%
Cc1ccc(C2CC(=O)Nc3c2c(C)nn3-c2nc(C)cc(C)n2)c(C)c1 (stereo unspecified),9.8%,-0.2%,-5.2%,-4.7%,-3.3%
Cn1c(-c2ccccc2)c(/C=N/NC(=O)c2ccc(O)cc2)c2ccccc21,0.8%,1.8%,20µM*[quencher],2.3%,?
CCCNC(=O)Cn1nc(-c2ccc(F)cc2)c2cnc3ccc(F)cc3c21,-0.3%,-6.3%,6.5%,-1.9%,10.6%
CC(=O)N1CCN(c2ccc(NC(=O)c3ccc(C(C)(C)C)cc3)cc2)CC1,-1.8%,0.8%,?,-2.0%,3.55µM*
COc1ccc(NS(=O)(=O)c2ccc3nc(COc4ccc5ccccc5c4)[nH]c3c2)cc1,-7.0%,-1.1%,-5.6%,-3.7%,1.2%
CCCCOC(=O)c1ccc(NC(=O)Nc2ccc(OC)c(OC)c2)cc1,-2.7%,-8.7%,6.31µM*[quencher],-4.9%,?
COc1cc(N=Nc2cccc(S(N)(=O)=O)c2)c2ccccc2c1N,-18.2%,?,10µM*[quencher],2.1%,1.58µM*
CCc1c(CN2CCN(c3cccc(C)c3C)CC2)csc1C,-2.5%,1.1%,-12.2%,-13.1%,-13.9%
CCOC(=O)C1=C(C)N(c2ccccc2)C(=O)/C1=C\c1cccs1,0.5%,-11.0%,-19.8%,-0.9%,?
